Measured values: PubChem BioAssay (Tox21)
Values joined by “and” are separate entries in the source; they are usually repeats but may differ in a detail not shown here. Equal values may be shown once. Records with an inconclusive call do not appear. A call without a number means that no potency is given here. The source holds several records for some structures; these can differ, active in one and inactive in another. Active and inactive are the calls of the source. Calls follow the shape of the dose curve; as a rule, active = well fitted curve in the direction sought with a large enough effect in the repeat runs; inconclusive = weak or mixed curves; inactive = no such curve, though single readings can be large; an effect the other way counts as inactive or inconclusive.

What was measured:
[1] = A CellTox Green Cytotoxicity Assay to monitor cytotoxicity in HEK293 cells - 32 hour (AID 1224881); also: nearly all actives have a fitted effect of over 40% in size; also: potency is read from the fitted curve at half-maximal effect
In short: (§1)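 Fluorescence intensity, read at 0, 8, 16, 24, 32 and 40 h of compound treatment, reflected dye binding to DNA of dead HEK293 cells; compounds (23 nL, DMSO) were added 5 h after plating cells with reagent.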

[2] = A CellTox Green Cytotoxicity Assay to monitor cytotoxicity in HepG2 cells - 0 hour (AID 1224882); also: nearly all actives have a fitted effect of over 35% in size
In short: (§2)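 Using 1536-well format, dye-containing HepG2 suspension was seeded, allowed 5 h at 37 C/5% CO2, dosed by pintool with compounds, positive and negative controls, and imaged for fluorescence across 40 h.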

[3] = A CellTox Green Cytotoxicity Assay to monitor cytotoxicity in HepG2 cells - 32 hour (AID 1224883); also: nearly all actives have a fitted effect of over 50% in size; also: potency is read from the fitted curve at half-maximal effect
In short: as §2

[4] = A CellTox Green Cytotoxicity Assay to monitor cytotoxicity in HEK293 cells - 8 hour (AID 1224884); also: nearly all actives have a fitted effect of over 35% in size
In short: as §1

[5] = qHTS RealTime-Glo MT Cell Viability Assay in HepG2 cells - 16 hour (AID 1224885); also: nearly all actives have a fitted effect of over 50% in size
In short: (§3)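 Tox21 10K library screened in qHTS format on HepG2 cells carrying RealTime-Glo reagents. Compounds were added after a 5 h preincubation, and the luminescent signal from continuous culture was measured repeatedly during 40 h treatment.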

[6] = qHTS RealTime-Glo MT Cell Viability Assay in HEK293 cells - 24 hour (AID 1224886); also: nearly all actives have a fitted effect of over 50% in size; also: potency is read from the fitted curve at half-maximal effect
In short: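 Luminescence generated by NanoLuc from substrate produced by living HEK293 cells served as the viability signal. Each value reflects the reading at its stated time point during continuous 40 h compound exposure at 37 C.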

[7] = qHTS RealTime-Glo MT Cell Viability Assay in HEK293 cells - 8 hour (AID 1224887); also: top concentration of the series differs between compounds; nearly all actives have a fitted effect of over 50% in size
In short: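 Viable HEK293 cells reduce a cell-permeant prosubstrate; the product diffuses out and is consumed by NanoLuc in the medium to give light. Compounds went in after a 5 h incubation and plates were read over the treatment course.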

[8] = A CellTox Green Cytotoxicity Assay to monitor cytotoxicity in HEK293 cells - 16 hour (AID 1224888); also: nearly all actives have a fitted effect of over 35% in size
In short: as §1

[9] = qHTS RealTime-Glo MT Cell Viability Assay in HepG2 cells - 0 hour (AID 1224889); also: nearly all actives have a fitted effect of over 50% in size
In short: as §3

[10] = A CellTox Green Cytotoxicity Assay to monitor cytotoxicity in HepG2 cells - 8 hour (AID 1224890); also: nearly all actives have a fitted effect of over 45% in size
In short: as §2

SMILES | Potency [1] | Potency [2] | Potency [3] | Potency [4] | Potency [5] | Potency [6] | Potency [7] | Potency [8] | Potency [9] | Potency [10]
N#CSCc1ccccc1 | inactive | inactive | inactive | inactive | inactive | inactive | inactive | inactive | inactive | inactive
NC(=O)C(Cl)Cl | inactive | inactive | inactive | inactive | inactive | inactive | inactive | inactive | inactive | inactive
CCOC(=O)CCN(SN(C)C(=O)Oc1cccc2c1OC(C)(C)C2)C(C)C | inactive | inactive | inactive | inactive | inactive | inactive | inactive | inactive | inactive | inactive
N#Cc1c2ccccc2cc2ccccc12 | inactive | inactive | inactive | inactive | inactive | inactive | inactive | inactive | inactive | inactive
COCCC#N | inactive | inactive | inactive | inactive | inactive | inactive | inactive | inactive | inactive | inactive
CC(Cc1ccc2c(c1)OCO2)NO (stereo unspecified) | inactive | inactive | inactive | inactive | inactive | inactive | inactive | inactive | inactive | inactive
CC(=O)[O-].CC(=O)[O-].[Co+2] | inactive | inactive | inactive | inactive | inactive | inactive | inactive | inactive | inactive | inactive
C=CC(=C)C | inactive | inactive | inactive | inactive | inactive | inactive | inactive | inactive | inactive | inactive
CC(=O)[O-].CC(=O)[O-].O.O.[Zn+2] | inactive | inactive | inactive | inactive | inactive | inactive | inactive | inactive | inactive | inactive
CC1CCCC1 | inactive | inactive | inactive | inactive | inactive | inactive | inactive | inactive | inactive | inactive
CCCCON=O | inactive | inactive | inactive | inactive | inactive | inactive | inactive | inactive | inactive | inactive
N#Cc1ccc(N(CC(N)=O)CC(F)(F)F)cc1C(F)(F)F | inactive | inactive | inactive | inactive | inactive | inactive | inactive | inactive | inactive | inactive
Cc1ccn2nc(S(=O)(=O)Nc3c(F)cccc3F)nc2n1 | inactive | inactive | inactive | inactive | inactive | inactive | inactive | inactive | inactive | inactive
CCN(CC)CCN1C(=O)CN=C(c2ccccc2F)c2cc(Cl)ccc21 | inactive | inactive | inactive | inactive | inactive | inactive | inactive | inactive | inactive | inactive
c1cc[n+]2c(c1)-c1cccc[n+]1CC2 | inactive | inactive | inactive | inactive | inactive | inactive | inactive | inactive | inactive | inactive
CN1CCc2cc3c(cc2C1O)OCO3 (stereo unspecified) | inactive | inactive | inactive | inactive | inactive | inactive | inactive | inactive | inactive | inactive
COC(=O)/C=C(\C)OP(=O)(OC)OC | inactive | inactive | inactive | inactive | inactive | inactive |  | inactive | inactive | inactive
CCN(CC)C(=S)S | 17.5 µM (active) and 4.87 µM (active) and 11 µM (active) | inactive | inactive and 6.88 µM (active) and 21.9 µM (active) | inactive | inactive | 4.87 µM (active) and 12.3 µM (active) |  | inactive | inactive | inactive
O=[N+]([O-])[O-].[Tl+] | inactive | inactive | inactive | inactive | inactive | inactive | inactive |  | inactive | inactive
CCCCc1ccccc1 | inactive | inactive | inactive | inactive | inactive | inactive | inactive | inactive | inactive | inactive
CSC(C)(C)/C=N/O | inactive | inactive | inactive | inactive | inactive | inactive | inactive |  | inactive | inactive
Nc1nc(N)nc(Cl)n1 | inactive | inactive | inactive | inactive | inactive | inactive | inactive | inactive | inactive | inactive
ClSC(Cl)(Cl)Cl | inactive | inactive | inactive | inactive | inactive | inactive | inactive | inactive | inactive | inactive
